Assays:
Experiment in all cases: log2 ratio of Biotin-Ahx-Ub-VS probe labelling (fragment/DMSO); higher = less target engagement (more negative = stronger competition), active = hit call of the paper (q ≤ 0.05, log2 ratio ≤ -1)
Conditions in all cases: compound concentration: 200 uM; treatment time: 3 h
[1] = target: T1, OTUD6B (UniProt Q8N6M0)
T1 sequence (whole entry): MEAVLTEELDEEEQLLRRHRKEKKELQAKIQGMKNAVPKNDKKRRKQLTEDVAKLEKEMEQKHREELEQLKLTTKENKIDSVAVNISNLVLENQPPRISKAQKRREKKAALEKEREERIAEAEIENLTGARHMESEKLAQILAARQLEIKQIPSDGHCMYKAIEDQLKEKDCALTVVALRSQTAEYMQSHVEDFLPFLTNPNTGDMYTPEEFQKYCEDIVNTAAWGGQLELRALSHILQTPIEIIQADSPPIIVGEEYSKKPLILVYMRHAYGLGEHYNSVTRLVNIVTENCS
Outline: (§1)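 Fragment (200 µM) or vehicle was incubated for 3 h with triplicate HEK293T lysate samples of 495 µg, which were then treated with Biotin-Ahx-Ub-VS at 0.5 µM final for 1 h. Labelled DUBs were enriched on NeutrAvidin, digested with LysC and trypsin, and analysed by diaPASEF LC-MS/MS. Values are average log2 fragment/vehicle ratios from an unpaired t-test on global-median-normalised Spectronaut label-free quantities, using proteins with ≥2 unique peptides.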

[2] = target: T2, OTUD7B (UniProt Q6GQQ9)
T2 sequence (whole entry): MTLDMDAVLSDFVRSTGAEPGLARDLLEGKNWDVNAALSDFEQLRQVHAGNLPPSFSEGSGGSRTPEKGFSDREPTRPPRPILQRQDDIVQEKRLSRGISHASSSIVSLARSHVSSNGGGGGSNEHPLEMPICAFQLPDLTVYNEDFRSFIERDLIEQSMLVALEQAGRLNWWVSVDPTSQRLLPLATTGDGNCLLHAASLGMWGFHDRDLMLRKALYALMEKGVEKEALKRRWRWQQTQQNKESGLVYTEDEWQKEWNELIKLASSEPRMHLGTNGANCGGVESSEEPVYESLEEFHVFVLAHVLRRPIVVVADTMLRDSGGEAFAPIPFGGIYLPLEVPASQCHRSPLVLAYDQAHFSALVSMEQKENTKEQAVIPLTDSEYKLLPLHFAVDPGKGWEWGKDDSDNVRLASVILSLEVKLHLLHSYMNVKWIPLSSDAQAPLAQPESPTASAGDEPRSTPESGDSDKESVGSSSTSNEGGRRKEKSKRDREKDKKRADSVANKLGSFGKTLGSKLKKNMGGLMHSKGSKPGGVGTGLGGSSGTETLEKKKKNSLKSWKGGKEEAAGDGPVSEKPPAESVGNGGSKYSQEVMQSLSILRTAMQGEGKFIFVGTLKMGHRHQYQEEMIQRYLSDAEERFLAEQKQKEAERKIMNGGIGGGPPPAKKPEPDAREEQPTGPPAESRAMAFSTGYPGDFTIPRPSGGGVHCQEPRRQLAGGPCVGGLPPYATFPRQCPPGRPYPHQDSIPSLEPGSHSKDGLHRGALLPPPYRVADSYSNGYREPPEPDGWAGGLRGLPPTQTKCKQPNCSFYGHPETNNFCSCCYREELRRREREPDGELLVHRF
Outline: as §1

[3] = target: PRPF8 (UniProt Q6P2Q9)
Outline: as §1

[4] = target: T3, PSMD7 (UniProt P51665)
T3 sequence (whole entry): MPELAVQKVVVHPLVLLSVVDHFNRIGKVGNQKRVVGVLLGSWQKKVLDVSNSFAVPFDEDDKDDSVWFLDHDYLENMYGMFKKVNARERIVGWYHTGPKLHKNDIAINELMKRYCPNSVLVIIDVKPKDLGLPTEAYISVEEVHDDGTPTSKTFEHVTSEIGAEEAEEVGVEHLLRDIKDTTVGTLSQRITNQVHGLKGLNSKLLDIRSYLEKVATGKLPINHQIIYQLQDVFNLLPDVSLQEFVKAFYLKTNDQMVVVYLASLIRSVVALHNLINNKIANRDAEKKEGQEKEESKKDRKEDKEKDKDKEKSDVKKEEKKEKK
Outline: as §1

[5] = target: UCHL1 (UniProt P09936)
UCHL1, sequence (P09936 whole entry, looked up): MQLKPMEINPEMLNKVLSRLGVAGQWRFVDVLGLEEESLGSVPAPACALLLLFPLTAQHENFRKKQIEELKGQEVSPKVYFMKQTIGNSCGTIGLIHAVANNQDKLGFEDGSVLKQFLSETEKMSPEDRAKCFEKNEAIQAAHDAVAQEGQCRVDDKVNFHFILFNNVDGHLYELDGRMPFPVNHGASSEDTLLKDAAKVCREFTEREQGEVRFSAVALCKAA
Outline: as §1

[6] = target: T4, UCHL3 (UniProt P15374)
T4 sequence (whole entry): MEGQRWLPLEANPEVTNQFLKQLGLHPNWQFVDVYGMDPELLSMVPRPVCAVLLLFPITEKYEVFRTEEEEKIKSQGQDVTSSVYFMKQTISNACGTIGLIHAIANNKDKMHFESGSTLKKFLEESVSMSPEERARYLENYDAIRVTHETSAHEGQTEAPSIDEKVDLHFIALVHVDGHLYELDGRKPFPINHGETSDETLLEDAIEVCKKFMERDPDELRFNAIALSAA
Outline: as §1

[7] = target: T5, UCHL5 (UniProt Q9Y5K5)
T5 sequence (whole entry): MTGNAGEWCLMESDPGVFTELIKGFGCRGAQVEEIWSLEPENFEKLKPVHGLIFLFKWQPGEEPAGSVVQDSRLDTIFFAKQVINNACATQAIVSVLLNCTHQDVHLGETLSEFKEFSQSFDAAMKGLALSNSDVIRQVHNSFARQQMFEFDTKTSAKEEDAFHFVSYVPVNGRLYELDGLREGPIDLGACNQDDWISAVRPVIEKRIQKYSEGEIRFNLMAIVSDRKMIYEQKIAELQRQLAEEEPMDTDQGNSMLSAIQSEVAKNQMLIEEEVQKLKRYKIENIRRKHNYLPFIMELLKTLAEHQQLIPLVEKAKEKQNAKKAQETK
Outline: as §1

[8] = target: USP10 (UniProt Q14694)
USP10, sequence (Q14694 whole entry): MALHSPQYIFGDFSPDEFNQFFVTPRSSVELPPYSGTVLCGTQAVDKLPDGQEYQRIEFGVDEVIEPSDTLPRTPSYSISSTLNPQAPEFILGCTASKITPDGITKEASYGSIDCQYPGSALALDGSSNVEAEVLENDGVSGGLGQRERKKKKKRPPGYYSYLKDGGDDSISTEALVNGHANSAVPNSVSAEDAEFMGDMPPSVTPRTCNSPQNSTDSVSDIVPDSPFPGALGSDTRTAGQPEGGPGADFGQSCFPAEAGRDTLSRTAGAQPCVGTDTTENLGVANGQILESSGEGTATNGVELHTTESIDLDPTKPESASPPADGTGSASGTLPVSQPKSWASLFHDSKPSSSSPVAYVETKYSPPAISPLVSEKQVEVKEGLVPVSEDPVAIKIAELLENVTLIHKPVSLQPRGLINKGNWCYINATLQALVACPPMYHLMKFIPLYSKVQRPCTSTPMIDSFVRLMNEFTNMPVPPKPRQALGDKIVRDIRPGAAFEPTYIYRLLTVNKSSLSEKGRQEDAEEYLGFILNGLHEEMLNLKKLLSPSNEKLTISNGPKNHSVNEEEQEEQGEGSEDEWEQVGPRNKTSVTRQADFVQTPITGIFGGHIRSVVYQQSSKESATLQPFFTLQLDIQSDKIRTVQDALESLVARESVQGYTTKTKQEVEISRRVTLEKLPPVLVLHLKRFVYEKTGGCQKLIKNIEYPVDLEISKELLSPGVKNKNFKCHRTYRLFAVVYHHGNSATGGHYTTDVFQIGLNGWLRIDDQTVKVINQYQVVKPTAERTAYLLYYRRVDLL
Outline: as §1

[9] = target: T6, USP15 (UniProt Q9Y4E8)
T6 sequence (whole entry): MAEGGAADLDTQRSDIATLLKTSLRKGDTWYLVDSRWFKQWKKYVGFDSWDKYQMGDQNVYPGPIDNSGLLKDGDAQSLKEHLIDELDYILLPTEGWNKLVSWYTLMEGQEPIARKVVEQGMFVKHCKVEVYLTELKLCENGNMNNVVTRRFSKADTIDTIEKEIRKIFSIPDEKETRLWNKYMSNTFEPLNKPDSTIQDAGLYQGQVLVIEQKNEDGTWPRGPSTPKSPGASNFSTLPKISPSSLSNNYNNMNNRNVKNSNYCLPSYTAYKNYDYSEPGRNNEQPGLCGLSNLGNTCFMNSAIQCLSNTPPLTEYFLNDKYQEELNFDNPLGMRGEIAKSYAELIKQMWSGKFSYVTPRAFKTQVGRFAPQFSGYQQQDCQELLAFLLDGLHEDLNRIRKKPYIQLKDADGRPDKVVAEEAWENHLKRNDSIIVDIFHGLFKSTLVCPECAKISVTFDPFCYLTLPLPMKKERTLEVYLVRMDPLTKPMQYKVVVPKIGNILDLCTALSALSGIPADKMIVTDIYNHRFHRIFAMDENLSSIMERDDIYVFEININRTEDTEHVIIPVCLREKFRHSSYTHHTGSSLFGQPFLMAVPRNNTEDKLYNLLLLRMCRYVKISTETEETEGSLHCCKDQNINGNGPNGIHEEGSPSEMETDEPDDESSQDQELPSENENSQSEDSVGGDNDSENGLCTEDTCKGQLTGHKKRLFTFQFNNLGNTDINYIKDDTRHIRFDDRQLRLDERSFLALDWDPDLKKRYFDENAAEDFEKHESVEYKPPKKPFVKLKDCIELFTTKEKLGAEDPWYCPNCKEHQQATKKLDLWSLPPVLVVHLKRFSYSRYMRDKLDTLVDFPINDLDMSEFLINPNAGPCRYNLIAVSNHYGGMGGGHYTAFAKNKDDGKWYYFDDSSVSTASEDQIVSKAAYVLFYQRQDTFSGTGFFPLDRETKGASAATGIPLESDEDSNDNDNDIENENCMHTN
Outline: as §1

[10] = target: USP16 (UniProt Q9Y5T5)
USP16, sequence (Q9Y5T5 whole entry, looked up): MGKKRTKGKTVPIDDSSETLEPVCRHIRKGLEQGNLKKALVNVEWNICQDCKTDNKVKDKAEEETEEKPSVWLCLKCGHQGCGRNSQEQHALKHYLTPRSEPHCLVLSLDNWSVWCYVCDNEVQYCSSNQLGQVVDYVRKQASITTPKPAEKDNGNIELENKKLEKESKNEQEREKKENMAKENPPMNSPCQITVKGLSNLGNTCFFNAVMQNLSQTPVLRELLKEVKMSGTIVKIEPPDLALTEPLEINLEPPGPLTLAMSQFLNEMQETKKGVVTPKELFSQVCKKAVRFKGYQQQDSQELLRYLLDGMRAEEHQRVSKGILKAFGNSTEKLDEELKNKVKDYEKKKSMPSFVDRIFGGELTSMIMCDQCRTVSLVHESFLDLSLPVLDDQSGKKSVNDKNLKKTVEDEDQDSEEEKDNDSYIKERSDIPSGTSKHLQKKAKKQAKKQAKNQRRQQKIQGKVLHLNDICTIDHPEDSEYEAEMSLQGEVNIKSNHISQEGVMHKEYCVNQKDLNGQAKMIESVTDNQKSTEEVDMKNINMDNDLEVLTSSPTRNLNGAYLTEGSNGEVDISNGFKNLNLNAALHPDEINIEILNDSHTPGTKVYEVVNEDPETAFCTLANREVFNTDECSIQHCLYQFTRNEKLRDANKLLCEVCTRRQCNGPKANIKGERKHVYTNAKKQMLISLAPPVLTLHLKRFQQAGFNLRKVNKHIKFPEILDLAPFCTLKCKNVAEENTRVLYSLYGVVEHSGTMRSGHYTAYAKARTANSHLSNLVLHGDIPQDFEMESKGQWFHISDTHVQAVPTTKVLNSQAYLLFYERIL
Outline: as §1

Measured: log2 ratio of Biotin-Ahx-Ub-VS probe labelling

CC(NC(=O)CCl)c1cccc(Cl)c1 (stereo not given)
inactive: [1] -0.345 | [3] -0.202 | [4] -0.316 | [6] -0.204 | [7] -0.426 | [8] -0.136 | [9] -0.301 | [10] 0.118
active: [2] -1.21 | [5] -1.58

— the supplement of paper PMC11732987, “Enantioselective OTUD7B fragment discovery through chemoproteomics screening and high-throughput optimisation” (Communications Chemistry, 2025)
